# In PubChem BioAssay (Tox21):
# “And” between values parts separate entries of the source, which are not always exact repeats. Equal values may be shown once. Inconclusive results are not listed. A call without a number means that no potency is given here. Where a structure was tested more than once in an assay, its records may differ in their call. The source made the active and inactive calls. Unless noted, calls come from the whole dose curve.
# Key:
# [1] = qHTS assay to identify small molecule antagonists of the sonic hedgehog signaling (Shh) pathway (AID 1259369); note: nearly all actives have a fitted effect of over 45% in size; note: potency is the fitted concentration of half-maximal effect
# Outline: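 Luminescence readout: firefly Luc under Gli1 response element in 3T3Gli1-Luc cells (NIH/3T3 clone). Antagonist mode, stimulation by conditioned medium; compound exposure 24hr at 37 C, 5% CO2.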
# [2] = molecular target: Estrogen receptor beta (Homo sapiens) (UniProt Q92731); test: qHTS assay to identify small molecule antagonists of the estrogen receptor beta (ER-beta) signaling pathway (AID 1259378; active = well fitted inhibition curve with a large enough effect in the signal ratio in the repeat runs, not every such curve was filed as active; the % refers to the signal ratio)
# Sequence of Estrogen receptor beta (Homo sapiens) (Q92731 whole entry, looked up): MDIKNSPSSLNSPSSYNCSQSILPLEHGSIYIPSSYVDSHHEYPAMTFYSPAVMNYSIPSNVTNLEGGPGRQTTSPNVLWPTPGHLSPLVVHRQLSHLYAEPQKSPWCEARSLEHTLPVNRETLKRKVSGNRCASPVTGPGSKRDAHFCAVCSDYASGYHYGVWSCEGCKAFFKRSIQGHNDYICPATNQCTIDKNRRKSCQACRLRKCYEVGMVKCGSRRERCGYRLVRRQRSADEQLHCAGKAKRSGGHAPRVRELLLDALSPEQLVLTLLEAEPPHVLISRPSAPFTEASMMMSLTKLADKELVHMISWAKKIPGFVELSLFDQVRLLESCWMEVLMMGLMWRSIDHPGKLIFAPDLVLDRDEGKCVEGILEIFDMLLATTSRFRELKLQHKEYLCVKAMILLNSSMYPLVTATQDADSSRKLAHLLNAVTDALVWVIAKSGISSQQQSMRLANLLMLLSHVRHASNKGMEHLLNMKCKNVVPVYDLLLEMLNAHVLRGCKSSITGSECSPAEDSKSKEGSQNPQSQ
# Outline: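 ER-beta-UAS-bla HEK293T cells in 2% charcoal-stripped FBS medium treated with compound plus 1nM final 17-beta-estradiol for 16 hr at 37C. Beta-lactamase reporter read by FRET substrate fluorescence after 2 hours at room temperature.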
# [3] = qHTS assay to identify small molecule agonists of the androgen receptor (AR) signaling pathway in the presence of an antagonist - cell viability counter screen (AID 1259379; active = well fitted curve in the direction sought with a large enough effect in the repeat runs; an effect the other way counts as inactive or inconclusive; note: nearly all actives have a fitted effect of over 25% in size; note: potency is the fitted concentration of half-maximal effect)
# Outline: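 Viability counter screen: CellTiter-Fluor fluorescence, measured in the same wells as the luciferase read-out. MDA-kb2 cells, 3,000/well, with nilutamide at 3.0uM final and compounds at 15 concentrations, 16 hr at 37C, 0% CO2.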
# [4] = qHTS assay to identify small molecule antagonists of the estrogen receptor beta (ER-beta) signaling pathway - cell viability counter screen (AID 1259382; active = well fitted curve in the direction sought with a large enough effect in the repeat runs; an effect the other way counts as inactive or inconclusive; note: series mostly up to about 92 µM; nearly all actives have a fitted effect of over 55% in size)
# Outline: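 Luminescent ATP read-out (CellTiter-Glo, 30 min, RT) taken in the same wells as the bla reporter assay. HEK293T ER-beta-UAS-bla cells in 2% charcoal-stripped FBS were exposed to compounds with 1nM E2 for 16 hr at 37C.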
# [5] = qHTS assay to identify small molecule agonists or antagonists of the thyroid stimulating hormone receptor (TSHR) signaling pathway - wild type cell line counter screen (AID 1259384)
# Outline: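 Wild-type Hek293 cells, 800/well, 18 h at 37C, then compound with Ro20-1724 for 30 min RT. cAMP by HTRF (cAMP-d2/anti-cAMP cryptate), 1 h RT, fluorescence read. 15 concentrations, triplicates.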
# [6] = molecular target: Thyrotropin receptor (Homo sapiens) (UniProt P16473); test: qHTS assay to identify small molecule antagonists of the thyroid stimulating hormone receptor (TSHR) signaling pathway (AID 1259385); note: nearly all actives have a fitted effect of over 20% in size
# Sequence of Thyrotropin receptor (Homo sapiens) (P16473 whole entry, looked up): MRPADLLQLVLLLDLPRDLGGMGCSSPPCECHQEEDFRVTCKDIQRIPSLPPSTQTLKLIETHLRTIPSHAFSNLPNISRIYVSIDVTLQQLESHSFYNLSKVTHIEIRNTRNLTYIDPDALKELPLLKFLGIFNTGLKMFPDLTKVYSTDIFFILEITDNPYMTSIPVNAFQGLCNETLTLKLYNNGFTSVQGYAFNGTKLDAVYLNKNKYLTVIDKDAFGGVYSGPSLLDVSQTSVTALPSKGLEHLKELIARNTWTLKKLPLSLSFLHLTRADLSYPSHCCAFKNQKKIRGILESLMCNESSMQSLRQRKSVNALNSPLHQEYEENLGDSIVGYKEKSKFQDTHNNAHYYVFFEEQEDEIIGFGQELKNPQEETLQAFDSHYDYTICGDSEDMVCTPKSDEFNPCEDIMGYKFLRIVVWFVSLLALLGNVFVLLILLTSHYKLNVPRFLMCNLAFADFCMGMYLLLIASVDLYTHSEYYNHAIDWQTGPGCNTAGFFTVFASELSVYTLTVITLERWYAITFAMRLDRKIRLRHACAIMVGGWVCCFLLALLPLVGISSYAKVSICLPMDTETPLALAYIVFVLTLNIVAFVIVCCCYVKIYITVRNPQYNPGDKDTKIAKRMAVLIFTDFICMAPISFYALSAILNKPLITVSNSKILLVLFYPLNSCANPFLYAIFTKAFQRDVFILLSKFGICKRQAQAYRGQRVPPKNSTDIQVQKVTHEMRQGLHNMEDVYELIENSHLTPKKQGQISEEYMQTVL
# Outline: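 TSHR-HEK293 cells (800/well) plated 18 h, then compounds with Ro20-1724 and TSH at 1.5 ng/mL final, 30 min at room temperature. cAMP quantified by HTRF (cAMP-d2/anti-cAMP-cryptate, 1 h); 15 concentrations in triplicate.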
# [7] = qHTS assay to identify small molecule agonists of the estrogen receptor beta (ER-beta) signaling pathway - cell viability counter screen (AID 1259380; active = well fitted curve in the direction sought with a large enough effect in the repeat runs; an effect the other way counts as inactive or inconclusive; note: nearly all actives have a fitted effect of over 30% in size)
# Outline: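 Luminescence read-out (CellTiter-Glo, 30 min, room temp) taken in the same wells as the beta-lactamase reporter assay; ER-beta-UAS-bla HEK293T cells exposed to DMSO-dissolved compounds for 16 hr at 37C in 2% charcoal-stripped FBS medium.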
# [8] = molecular target: Estrogen receptor (Homo sapiens) (UniProt P03372); test: qHTS assay to identify small molecule agonists of the estrogen receptor alpha (ER-alpha) signaling pathway in the presence of an antagonist (AID 1259383); note: nearly all actives have a fitted effect of over 15% in size; note: potency is the fitted concentration of half-maximal effect; for activation: top concentration of the series differs between compounds
# Sequence of Estrogen receptor (Homo sapiens) (P03372 whole entry, looked up): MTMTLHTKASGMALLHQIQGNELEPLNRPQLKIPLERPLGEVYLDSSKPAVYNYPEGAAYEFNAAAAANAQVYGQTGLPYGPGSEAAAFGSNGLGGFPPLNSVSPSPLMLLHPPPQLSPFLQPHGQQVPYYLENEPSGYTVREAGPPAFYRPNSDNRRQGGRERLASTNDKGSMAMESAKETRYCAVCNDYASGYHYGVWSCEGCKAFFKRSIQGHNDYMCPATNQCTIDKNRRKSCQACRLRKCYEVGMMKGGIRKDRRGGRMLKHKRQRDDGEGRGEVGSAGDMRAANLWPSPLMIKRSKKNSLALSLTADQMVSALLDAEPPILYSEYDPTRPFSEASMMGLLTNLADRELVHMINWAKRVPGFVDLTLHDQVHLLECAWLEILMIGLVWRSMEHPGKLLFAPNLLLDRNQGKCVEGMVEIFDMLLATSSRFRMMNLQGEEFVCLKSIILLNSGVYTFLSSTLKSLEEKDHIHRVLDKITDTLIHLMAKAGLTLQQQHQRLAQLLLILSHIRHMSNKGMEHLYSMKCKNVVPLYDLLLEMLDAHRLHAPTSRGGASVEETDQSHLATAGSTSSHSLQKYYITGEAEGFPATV
# Outline: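 Luciferase luminescence (ONE-Glo, 30min at room temperature) measured in VM7Luc4E2 cells after 22hr compound exposure at 15 concentrations, with 10.0nM ICI-182,780 final present; cells express endogenous ER-alpha and carry four EREs upstream of luciferase.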
# [9] = molecular target: Androgen receptor (Homo sapiens) (UniProt P10275); test: qHTS assay to identify small molecule agonists of the androgen receptor (AR) signaling pathway in the presence of an antagonist (AID 1259381); note: nearly all actives have a fitted effect of over 15% in size
# Sequence of Androgen receptor (Homo sapiens) (P10275 whole entry, looked up): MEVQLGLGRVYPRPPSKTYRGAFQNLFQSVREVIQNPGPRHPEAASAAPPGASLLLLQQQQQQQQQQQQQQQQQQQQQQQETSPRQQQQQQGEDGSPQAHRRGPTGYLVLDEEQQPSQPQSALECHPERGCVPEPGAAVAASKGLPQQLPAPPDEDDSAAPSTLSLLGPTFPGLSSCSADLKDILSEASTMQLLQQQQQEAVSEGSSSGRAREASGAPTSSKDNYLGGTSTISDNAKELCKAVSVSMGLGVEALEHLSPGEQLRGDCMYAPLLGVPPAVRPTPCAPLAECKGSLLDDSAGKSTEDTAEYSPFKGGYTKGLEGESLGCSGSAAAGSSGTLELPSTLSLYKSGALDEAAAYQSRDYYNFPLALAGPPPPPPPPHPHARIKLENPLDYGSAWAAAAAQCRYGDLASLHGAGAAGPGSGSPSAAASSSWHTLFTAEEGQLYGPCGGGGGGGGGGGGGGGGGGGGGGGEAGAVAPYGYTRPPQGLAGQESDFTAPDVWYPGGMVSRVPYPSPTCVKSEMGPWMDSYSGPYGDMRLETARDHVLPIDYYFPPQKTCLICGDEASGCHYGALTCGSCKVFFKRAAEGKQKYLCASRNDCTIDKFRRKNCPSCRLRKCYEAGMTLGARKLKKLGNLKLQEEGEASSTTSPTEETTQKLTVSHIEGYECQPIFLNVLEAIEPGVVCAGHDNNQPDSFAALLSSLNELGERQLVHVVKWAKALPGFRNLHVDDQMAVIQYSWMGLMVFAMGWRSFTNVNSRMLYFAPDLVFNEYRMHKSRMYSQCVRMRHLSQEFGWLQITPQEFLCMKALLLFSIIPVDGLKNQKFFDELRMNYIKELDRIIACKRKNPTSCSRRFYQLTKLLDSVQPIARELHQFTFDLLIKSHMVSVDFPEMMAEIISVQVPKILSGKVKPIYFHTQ
# Outline: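 Luciferase read-out (ONE-Glo, 30min room temperature) in MDA-kb2 MMTV-reporter cells; agonist mode run in presence of AR antagonist nilutamide, 3.0uM final. Compounds tested as 15-point series, 16hr exposure at 37C, 0% CO2.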
# [10] = molecular target: Estrogen receptor beta (Homo sapiens) (UniProt Q92731); test: qHTS assay to identify small molecule agonists of the estrogen receptor beta (ER-beta) signaling pathway (AID 1259377; active = well fitted activation curve with a large enough effect in the signal ratio in the repeat runs, not every such curve was filed as active; the % refers to the signal ratio; note: potency is the fitted concentration of half-maximal effect)
# Outline: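 Screening used GripTite ER-beta-UAS-bla cells held in 2% charcoal-stripped FBS medium. After overnight (16 hr) compound incubation at 37C, beta-lactamase activity was detected with a FRET substrate by fluorescence.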
SMILES,Potency [1],outcome [2],Potency [3],Potency [4],outcome [5],outcome [6],Potency [7],Potency [8],Potency [9],Potency [10]
BrCCc1ccccc1,inactive,inactive,inactive,inactive,inactive,inactive,–,–,–,–
O=C(O)C(Br)(Br)Br,inactive,–,inactive,inactive,inactive,inactive,inactive,inactive,–,–
CN(CCO)CCO,inactive,–,inactive,inactive,inactive,inactive,inactive,inactive,–,–
NC1(c2ccccc2)CCCCC1,inactive,–,inactive,inactive,inactive,inactive,inactive,inactive,–,–
COc1ccc2c(C(=O)c3ccc(Cl)cc3)c(C)n(CC(=O)O)c2c1,inactive,–,inactive,–,–,–,inactive,–,–,–
CCOC(=O)NC(C)(C)Cc1ccc(Cl)cc1,inactive,–,inactive,inactive,inactive,–,inactive,inactive,inactive,–
C[C@H]1CCCC(=O)CCC/C=C/c2cc(O)cc(O)c2C(=O)O1,14.8 µM (active) and inactive,–,46.8 µM (active) and inactive,inactive,–,–,inactive,41.7 nM (active) and 56.3 nM (active),inactive,–
COc1cccc([C@@]2(O)CCCC[C@@H]2CN(C)C)c1,inactive,–,inactive,inactive,inactive,inactive,inactive,inactive,inactive,–
CNC(=O)O/N=C(/CSC)C(C)(C)C,inactive,–,inactive,–,inactive,inactive,inactive,inactive,inactive,–
CCCC[N+](=O)[O-],inactive,–,inactive,inactive,inactive,inactive,inactive,inactive,–,–
C=CCC1(C(C)CC)C(=O)NC(=O)NC1=O (stereo unspecified),inactive,–,inactive,inactive,inactive,inactive,inactive,inactive,–,–
CN1COCN(Cc2cnc(Cl)s2)/C1=N\[N+](=O)[O-],inactive,–,inactive,inactive,inactive,–,inactive,–,–,–
CCCCCCCCSC(=O)Oc1cc(Cl)nnc1-c1ccccc1,inactive,–,inactive,–,–,–,–,–,–,–
CC(C)(C)c1cc(O)ccc1O,7.7 µM (active) and 3.86 µM (active),–,inactive,inactive,–,–,inactive,inactive,–,–
CCCN1CCC[C@@H]2Cc3nc(N)ncc3C[C@H]21,inactive,–,inactive,inactive,inactive,inactive,inactive,inactive,–,–
Clc1ccc(C(Cl)(Cl)Cl)cn1,inactive,–,inactive,inactive,inactive,inactive,inactive,–,inactive,–
CNC(=O)Oc1ccccc1C(C)C,inactive,–,inactive,inactive,inactive,inactive,inactive,inactive,inactive,–
COc1cc(CC(C)N)cc(OC)c1OC (stereo unspecified),inactive,–,inactive,inactive,inactive,–,inactive,–,–,–
O=P(O)(O)c1ccccc1,inactive,–,inactive,inactive,inactive,inactive,inactive,inactive,–,–
O=S1(=O)OCCO1,inactive,–,inactive,inactive,inactive,inactive,inactive,–,inactive,–
CC(C)NCC(O)c1ccc([N+](=O)[O-])cc1 (stereo unspecified),inactive,–,inactive,inactive,inactive,inactive,inactive,–,–,–
CC(=NC#N)N(C)Cc1ccc(Cl)nc1,inactive,–,inactive,inactive,inactive,inactive,inactive,–,–,–
O=[N+]([O-])CCO,inactive,–,inactive,–,–,–,inactive,inactive,–,–

SMILES,Potency [1],outcome [2],Potency [3],Potency [4],outcome [5],outcome [6],Potency [7],Potency [8],Potency [9],Potency [10]
CC(C)(C)NC[C@H](O)c1ccc(O)cc1Cl,inactive,–,inactive,–,–,inactive,inactive,–,–,–
Cc1cccc2sc3nncn3c12,inactive,–,inactive,–,inactive,inactive,inactive,inactive,–,–
COC(=O)[C@@H](N)CCCN/C(N)=N/[N+](=O)[O-],inactive,–,inactive,inactive,inactive,inactive,inactive,–,–,–
CC(Cl)(Cl)Cl,inactive,–,inactive,inactive,inactive,inactive,inactive,–,–,–
NCC1(CC(=O)O)CCCCC1,inactive,–,inactive,inactive,inactive,inactive,inactive,–,–,–
BrCc1ccc(Br)cc1,inactive,–,inactive,inactive,inactive,inactive,–,–,inactive,–
O=[N+]([O-])c1cccc(CCl)c1,inactive,–,inactive,inactive,inactive,inactive,inactive,–,–,–
C=CCN1CC[C@]23CCCC[C@H]2[C@H]1Cc1ccc(O)cc13,inactive,–,inactive,inactive,inactive,inactive,inactive,–,–,–
CN1C(=O)COc2c(C(=O)NC3CN4CCC3CC4)cc(Cl)cc21 (stereo unspecified),inactive,–,inactive,inactive,inactive,inactive,inactive,–,–,–
O=C(Cl)c1ccccc1,inactive,–,inactive,inactive,inactive,inactive,–,inactive,–,–
ClCCCCCCCl,inactive,–,inactive,–,inactive,inactive,inactive,–,–,–
COP(=O)(O)OC,inactive,–,inactive,–,inactive,inactive,–,inactive,inactive,–
O=c1[nH]c2ccccc2n1C1CCNCC1,inactive,–,inactive,inactive,inactive,inactive,–,inactive,inactive,–
CS(=O)(=O)c1ccc(C(=O)C2C(=O)CCCC2=O)c(Cl)c1COCC(F)(F)F,inactive,–,inactive,–,inactive,inactive,inactive,–,–,–
N#CN=C1SCCN1Cc1ccc(Cl)nc1,inactive,–,inactive,–,inactive,inactive,inactive,inactive,–,–
N#CC(Br)(Br)C(N)=O,inactive,–,inactive,inactive,inactive,inactive,inactive,–,–,–
CC(C)(N)Cc1ccc(Cl)cc1,inactive,–,inactive,–,inactive,inactive,inactive,inactive,–,–
CCCCCCCC(=O)Cl,inactive,–,inactive,–,inactive,inactive,inactive,inactive,–,–
CCCCOC(C)=O,inactive,–,inactive,inactive,inactive,inactive,inactive,–,–,–
O=C(CCl)NCO,inactive,–,inactive,–,inactive,inactive,inactive,–,–,–
CCOC(=O)C(SP(=S)(OC)OC)c1ccccc1 (stereo unspecified),inactive,–,inactive,–,inactive,inactive,inactive,–,–,–
O=C1CCCCC1Cl (stereo unspecified),inactive,–,inactive,inactive,inactive,inactive,inactive,–,–,–
COc1cc(CCN)cc(OC)c1OC,inactive,–,inactive,inactive,inactive,inactive,inactive,–,–,–

SMILES,Potency [1],outcome [2],Potency [3],Potency [4],outcome [5],outcome [6],Potency [7],Potency [8],Potency [9],Potency [10]
C[C@@H](N)[C@@H](O)c1ccccc1,inactive,–,inactive,inactive,inactive,inactive,–,–,–,–
CCOC(=O)COc1ccc(Cl)cc1Cl,inactive,–,inactive,inactive,inactive,inactive,inactive,–,–,–
CC(C)(C)C(=O)C(Cl)Cl,inactive,–,inactive,inactive,inactive,inactive,inactive,–,–,–
CCOP(=O)(CN(CCO)CCO)OCC,inactive,–,inactive,–,inactive,inactive,inactive,inactive,–,–
CC(C)C(C)(N)C#N (stereo unspecified),inactive,–,inactive,inactive,–,–,–,–,–,–
O=C(O)CBr,inactive,–,inactive,inactive,inactive,inactive,inactive,–,–,–
CC1=C2[C@H]3OC(=O)[C@@H](C)[C@@H]3CC[C@@]2(C)C=CC1=O,inactive,–,inactive,inactive,–,–,–,–,–,–
CCN[C@H](C)Cc1cccc(C(F)(F)F)c1,inactive,–,inactive,inactive,inactive,inactive,–,inactive,–,–
ClCC1CO1 (stereo unspecified),inactive,–,inactive,–,inactive,inactive,inactive,inactive,–,–
COC1=CC(=O)O[C@@H](/C=C/c2ccccc2)C1,–,–,inactive,inactive,inactive,inactive,–,–,–,inactive
CCCCS(=O)(=O)Cl,inactive,–,inactive,inactive,inactive,inactive,–,–,–,–
CON(C)C(=O)Nc1ccc(Br)c(Cl)c1,–,inactive,inactive,inactive,inactive,inactive,–,–,–,–
Cc1ccc(-c2nc3ccc(C)cn3c2CC(=O)N(C)C)cc1,inactive,–,inactive,–,inactive,inactive,–,–,–,–
O=C(O)C(F)(F)C(F)(F)C(F)(F)C(F)(F)C(F)(F)C(F)(F)F,inactive,–,inactive,–,inactive,inactive,–,–,–,–
Cc1ccc(Cl)c(O)c1,–,–,inactive,inactive,inactive,inactive,inactive,inactive,–,–
O=c1[nH]c2ccccc2o1,inactive,–,inactive,–,inactive,inactive,–,–,–,–
c1ccc2c(c1)CCNC2,–,inactive,inactive,inactive,inactive,inactive,–,–,–,inactive
Oc1ccc(Cc2ccc(O)cc2)cc1,–,–,inactive,–,inactive,inactive,inactive,30.9 µM (active),–,5.49 µM (active)
CC#Cc1cc(C)nc(Nc2ccccc2)n1,–,–,inactive,inactive,inactive,inactive,–,inactive,–,inactive
CCC1(c2cccc(O)c2)CCCCN(C)C1 (stereo unspecified),–,–,inactive,inactive,inactive,inactive,inactive,–,–,–
Nc1c(Cl)c(F)nc(OCC(=O)O)c1Cl,–,inactive,inactive,inactive,inactive,inactive,inactive,–,inactive,–
NNC(N)=O,–,inactive,inactive,inactive,inactive,inactive,inactive,inactive,–,–
C[C@]12C=CC(=O)C=C1CC[C@@H]1[C@@H]2CC[C@@]2(C)[C@H]1CC[C@]2(C)O,–,–,inactive,inactive,inactive,inactive,–,2.98 µM (active),–,–
